Screening data as filed in PubChem BioAssay.
PfHsp40 rescue – rescue of yeast from PfHsp40 toxicity, primary screen, S. cerevisiae, ATP luminescence | AID 504582, 2011 | 0.68% of 340,000 active | growth rescue, % at 12.5 µM | S. cerevisiae expressing PfHsp40, growth rescue; in the data active means growth rescue above about 28%, passing the limit was not always enough; inconclusive means no clear call, values can overlap the other calls;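 further: yeast W303a lacking pdr1 and pdr3 grown in galactose medium; growth measured after three days at 30 °C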
PrP UTR inh – inhibition of PrP 5' UTR reporter expression. cell-based PrP 5' UTR mRNA reporter, plate reader. inhibition, % (concentration not given with the values). 0.35% of 340,000 active. AID 488862, 2010; in the data active means inhibition above about 52%; further: 0 = median of the neutral control wells
PrPC TRFRET – inhibitors of human cell surface prion protein PrPC, primary screen, cell-based, TR-FRET | TR-FRET read-out | Major prion protein (Homo sapiens), P04156 | inhibition, % at 13.8 µM | 0.43% of 370,000 active | AID 720596, 2013; in the data active means inhibition above about 24%; further: 0% = median of the test wells and 100% = reference compound wells
MazEF act – activators of E. coli MazEF toxin-antitoxin RNase, primary screen, biochemical, fluorescence, uHTS | FAM/BHQ RNA-DNA oligo cleavage fluorescence, 5 h | activation, % at 20 µM | Endoribonuclease toxin MazF (Escherichia coli (strain K12)), P0AE70 | 0.32% of 350,000 active; in the data active means activation above about 50%
Target sequence (P0AE70 whole entry, looked up): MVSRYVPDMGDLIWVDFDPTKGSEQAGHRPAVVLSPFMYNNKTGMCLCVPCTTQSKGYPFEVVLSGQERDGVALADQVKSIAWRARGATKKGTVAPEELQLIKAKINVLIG
BJeLR viability – MLPCN primary cell-based screen for lethality selective to Ras in HRASV12 cells | BJeLR (HRASV12) viability, CellTiter-Glo ATP luminescence, 48 h | inhibition, % (test concentration not listed) | 0.17% of 300,000 active; in the data active means inhibition above about 50%; inconclusive means no clear call, values can overlap the other calls
DUSP3 inh – VHR1 phosphatase inhibitors, primary screen, biochemical, absorbance, uHTS | Dual specificity protein phosphatase 3 (Homo sapiens), P51452 | recombinant VHR phosphatase, pNPP absorbance | inhibition, % at 13.3 µM | 0.52% of 290,000 active; in the data active means inhibition above about 50%
Target sequence (P51452 whole entry, looked up): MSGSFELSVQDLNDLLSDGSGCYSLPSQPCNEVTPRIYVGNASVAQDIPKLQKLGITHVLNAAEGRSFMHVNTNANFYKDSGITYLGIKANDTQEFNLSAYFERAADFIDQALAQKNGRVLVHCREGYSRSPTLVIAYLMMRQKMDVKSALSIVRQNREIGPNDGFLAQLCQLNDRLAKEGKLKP
The depositor's hits bear a star; ? = inconclusive; . = no result shown. Shown are actives, neighbours in structure and some others; about 2.1% of the full set was active somewhere.

SMILES	PfHsp40 rescue	PrP UTR inh	PrPC TRFRET	MazEF act	BJeLR viability	DUSP3 inh
Cc1cccnc1NC(=S)NCCc1ccccc1	60*	-82	4	6	1	28
O=C(NCCO)c1ccc(Cl)c(Cl)c1	3	-8	-8	5	4	7
CNC(=O)c1sc(-c2ccc(Cl)cc2)nc1C	0	-64	-18	1	-10	7
COC(=O)C1=C(C(=O)OC)[C@@H]2N(C)c3ccc(OC)cc3[C@@]23C[C@@H](C(=O)OC)N(C(=O)c2cc(C)oc2C)C3=N1	.	.	.	8	-6	.
COc1cccc(NC(=S)NCc2ccc3c(c2)cc(C)n3C)c1	2	-21	19	3	6	2
S=C(NCCc1ccccc1)NC1CCCCCC1	88*	-109	-5	1	3	-12
COCCCNC(=S)N(CCO)Cc1cc2cc3c(cc2[nH]c1=O)OCO3	-1	8	2	-4	1	52*
O=c1[nH]c(=O)n(C2OC(CO)C(O)C2O)cc1F (configuration not stated)	203*	35	.	7	.	.
COc1ccc(-n2nc(C(=O)NCC(=O)Nc3ccccn3)c3ccccc3c2=O)cc1	-1	-25	0	0	9	37
CCCC(C(=O)c1ccccc1)n1cncn1 (configuration not stated)	-1	-15	8	-1	-8	8
O=C(ONc1ccc(N=NC(=O)c2ccccc2O)cc1)c1ccccc1	0	-48	10	1	-15	52*
CCOc1ccc(-n2nc3c(=O)[nH]nc(C)c3c2C)cc1	-1	-35	2	5	-2	-7
COc1ccc(N/N=C(/N=Nc2nc(C)cc(=O)[nH]2)c2ccccc2)cc1	-2	-38	7	1	67*	-6
Cc1ccc(S(=O)(=O)N(C)CC(=O)O/N=C(\N)c2ccccn2)cc1	2	-16	4	61*	-7	10
Cc1ccc(NC(=O)c2ccccc2NS(=O)(=O)c2ccc(Cl)s2)cc1	80*	-60	16	2	28	-4
O=C(N/N=C/c1c(O)ccc2ccccc12)C(=O)N1CCCC1	.	.	6	-37	.	.
CCOc1ccc(OCC)c(NC(=O)CSc2nnc(C3CC3)n2CC)c1	0	-15	-1	-9	2	-23
C(C#CCCCCCCCCC[n+]1ccccc1)#CCCCCCCCCC[n+]1ccccc1	?	-13	17	18	52*	-3
CC1(C)CC(=O)C(C(=O)Cc2ccccc2[N+](=O)[O-])C(=O)C1	29*	-25	-6	6	14	-4
CCS(=O)(=O)N1Cc2ccccc2CC1C(=O)N1CCN(c2ccccc2)CC1 (configuration not stated)	-1	-22	9	-2	-3	52*
COc1ccc(Cc2c(-c3ccco3)nc3c(C)cc(Br)cn23)c(C)c1	.	.	-4	.	.	.
O=C(CSc1ccccc1)NCCc1ccccc1	0	-45	-1	-5	0	1
COc1ccc(N=c2oc3c(OC)cccc3cc2C(=O)NCc2ccco2)c(OC)c1	1	-6	.	65*	-10	-4
Cc1cccc(NC(=S)NNC(=O)c2cc3c(s2)CCC(C)C3)c1C (configuration not stated)	31*	0	7	-5	3	11
O=Cc1ccc(-c2ccccc2C(=O)O)o1	-1	-13	0	13	-1	-10
SMILES	PfHsp40 rescue	PrP UTR inh	PrPC TRFRET	MazEF act	BJeLR viability	DUSP3 inh
COc1cc(-c2nc3ccccn3c2NCc2ccccc2)ccc1SC1CCCCC1	?	-8	.	-17	8	.
COCCNc1nc(C)cc(-c2cc(C(=O)Nc3ccccc3)on2)n1	0	-20	.	2	-4	.
CC(CCc1ccccc1)NC(=S)NC(=O)c1ccco1 (configuration not stated)	4	-12	9	-2	0	13
O=C(Nc1cccc(Cl)c1)c1ccc(NCC2CCCO2)c([N+](=O)[O-])c1 (configuration not stated)	1	-49	-2	67*	5	5
CC1=C(C(=O)N(C)C)CC(CC(=O)NC2CCCCC2)C(=O)N1Cc1ccccc1 (configuration not stated)	.	.	8	4	.	.
NS(=O)(=O)c1ccc(NC(=O)CSc2ncccn2)cc1	-1	-16	5	-7	7	-7
Cc1cc(C)c(S(=O)(=O)N2CCN(c3ccccn3)CC2)c(C)c1	53*	-20	7	0	.	.
O=Cc1cc(N=Nc2ccccc2Cl)ccc1O	211*	-30	-4	-2	4	-10
COc1ccc(CC(=O)N(C)Cc2ccc(OC(F)F)cc2)cc1S(=O)(=O)N1CCOCC1	2	0	-10	-6	.	.
Oc1c(CN2CCOCC2)cc(COCc2ccccc2)c2cccnc12	65*	10	-1	-8	16	-6
CCOc1ccc2nc(S(=O)(=O)NC(=O)C3(C)CCN3C(=O)CCc3cccs3)sc2c1 (configuration not stated)	.	.	22	.	.	.
COc1cc(Cl)ccc1OCc1cc(C(=O)N2C[C@H]3CC[C@H]2C3)no1	1	-50	0	1	-3	53*
Cc1ccccc1CN1CCCCC(NC(=O)c2ccccc2C(F)(F)F)C1=O (configuration not stated)	.	.	-2	.	.	.
Nc1nc(Sc2ccc([N+](=O)[O-])c3nonc23)c2[nH]cnc2n1	7	10	-12	60*	.	.
CN(CC(=O)O/N=C(\N)c1ccccn1)S(=O)(=O)c1ccc(Br)cc1	0	-34	-2	-12	6	8
Cc1ccc(-n2nc(C)cc2Nc2ncc(Cl)cc2Cl)cc1	93*	5	-7	-2	-3	1
COc1ccc(S(=O)(=O)NC2CC(C)(C)NC(C)(C)C2)cc1	-1	-10	-5	10	-4	-14
COc1ccc(N(C(=O)CCl)C(C(=O)NCCc2ccccc2)c2cccs2)cc1 (configuration not stated)	-1	-59	-5	2	114*	1
CCOC(=O)c1c(-c2ccccc2)oc2ccc(O)cc12	318*	-16	-6	8	-13	22
Clc1ccc(N=NN2CCOCC2)cc1	-2	-38	-3	9	-4	18
Cc1cccc2cc3c(N)c(C(=O)Nc4ccc(N5CCOCC5)cc4)sc3nc12	12	-21	0	-28	4	24
CN1/C(=C\C(=O)COC(=O)c2nccnc2N)C(C)(C)c2ccccc21	0	-11	-1	-6	5	.
